According to PubChem BioAssay AID1159580 (chemical genetic matrix, 2015):
Where “and” joins values, the source holds several entries; their conditions need not be identical. Identical values can stand only once. The campaign covered roughly 5,500 compounds. About 2,000 (36%) were called active. About 18% were inconclusive and are not listed. Cut-off read from the data, not from the text of the source: active = normalized growth mostly below about 0.91 (no sharp cut-off); inconclusive = no clear call, values can overlap the other calls; inactive = mostly above about 0.92. This is one part of the list.

Test: chemical genetic growth profiling, strain panel (AID 1159580);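 note: tested at 20 µM; growth read once vehicle control cultures reached saturation at 30 °C; 1 = growth at the plate median or of vehicle wells; lower values mean less growth of the strain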
Conditions: S. cerevisiae deletion strains, growth OD

Measured: normalized growth

COc1cc(O)c2c(=O)cc(C)oc2c1CC=C(C)C
active: locus YAL013W, strain DEP1, stronger effect = lower value 0.864 | locus YCL029C, strain bik1, stronger effect = lower value 0.872 | locus YDL035C, strain GPR1, stronger effect = lower value 0.805 | locus YDL074C, strain BRE1, stronger effect = lower value 0.748 | locus YDL192W, strain arf1, stronger effect = lower value 0.814 | locus YDR101C, strain arx1, stronger effect = lower value 0.89 | locus YDR137W, strain rgp1, stronger effect = lower value 0.817 | locus YDR162C, strain NBP2, stronger effect = lower value 0.696 | locus YDR195W, strain ref2 1.17 [resistant] | locus YDR318W, strain mcm21, stronger effect = lower value 0.806 | locus YDR392W, strain spt3, stronger effect = lower value 0.496 | locus YDR502C, strain sam2, stronger effect = lower value 0.909 | locus YER167W, strain BCK2, stronger effect = lower value 0.893 | locus YGL086W, strain mad1, stronger effect = lower value 0.876 | locus YHR013C, strain ard1, stronger effect = lower value 1.21 [resistant] | locus YHR129C, strain ARP1, stronger effect = lower value 0.919 | locus YIL066C, strain RNR3, stronger effect = lower value 0.781 | locus YIL125W, strain kgd1, stronger effect = lower value 0.93 | locus YIR030C, strain dcg1, stronger effect = lower value 0.92 | locus YJL095W, strain BCK1 (second series), stronger effect = lower value 0.905 | locus YJL129C, strain trk1, stronger effect = lower value 0.867 | locus YKR001C, strain vps1, stronger effect = lower value 0.806 | locus YLR113W, strain HOG1, stronger effect = lower value 0.838 | locus YLR262C, strain YPT6 (second series), stronger effect = lower value 0.827 | locus YLR268W, strain sec22, stronger effect = lower value 0.816 | locus YLR320W, strain mms22, stronger effect = lower value 0.83 | locus YLR330W, strain CHS5, stronger effect = lower value 0.811 | locus YLR342W, strain FKS1 (second series), stronger effect = lower value 0.78 | locus YLR371W, strain rom2, stronger effect = lower value 0.831 | locus YLR418C, strain cdc73, stronger effect = lower value 0.628 | locus YML032C, strain rad52, stronger effect = lower value 0.858 | locus YMR058W, strain fet3, stronger effect = lower value 0.845 | locus YMR205C, strain PFK2, stronger effect = lower value 0.849 | locus YNL071W, strain lat1, stronger effect = lower value 0.847 | locus YNL233W, strain BNI4, stronger effect = lower value 0.852 | locus YNL307C, strain MCK1, stronger effect = lower value 0.618 | locus YOL147C, strain pex11, stronger effect = lower value 0.818 | locus YOR144C, strain elg1, stronger effect = lower value 0.919 | locus YOR184W, strain ser1, stronger effect = lower value 0.587 | locus YPR163C, strain tif3, stronger effect = lower value 0.776 | strain wtn01, stronger effect = lower value 0.852
inactive: locus YAL021C, strain ccr4, stronger effect = lower value 0.99 | locus YAL026C, strain drs2, stronger effect = lower value 0.996 | locus YAL030W, strain snc1, stronger effect = lower value 0.967 | locus YBL061C, strain skt5, stronger effect = lower value 0.96 | locus YBR009C, strain hhf1, stronger effect = lower value 0.917 | locus YBR021W, strain FUR4, stronger effect = lower value 0.9 | locus YBR023C, strain chs3, stronger effect = lower value 0.941 | locus YBR171W, strain sec66, stronger effect = lower value 0.968 | locus YBR229C, strain ROT2, stronger effect = lower value 0.93 | locus YBR231C, strain swc5, stronger effect = lower value 0.98 | locus YBR279W, strain paf1, stronger effect = lower value 0.991 | locus YCL011C, strain gbp2, stronger effect = lower value 0.962 | locus YCL016C, strain dcc1, stronger effect = lower value 0.953 | locus YCL069W, strain vba3, stronger effect = lower value 0.997 | locus YCR088W, strain abp1, stronger effect = lower value 0.982 | locus YDL005C, strain med2, stronger effect = lower value 1.03 | locus YDL040C, strain nat1, stronger effect = lower value 0.986 | locus YDL101C, strain DUN1, stronger effect = lower value 0.954 | locus YDL185W, strain tfp1, stronger effect = lower value 0.929 | locus YDR001C, strain nth1, stronger effect = lower value 0.979 | locus YDR069C, strain doa4, stronger effect = lower value 0.97 | locus YDR150W, strain NUM1, stronger effect = lower value 0.946 | locus YDR159W, strain sac3, stronger effect = lower value 0.959 | locus YDR297W, strain sur2, stronger effect = lower value 0.967 | locus YDR334W, strain swr1, stronger effect = lower value 0.984 | locus YDR335W, strain msn5, stronger effect = lower value 0.986 | locus YDR388W, stronger effect = lower value 0.943 | locus YEL003W, strain gim4, stronger effect = lower value 0.957 | locus YEL037C, strain rad23, stronger effect = lower value 0.984 | locus YEL061C, strain CIN8 (second series), stronger effect = lower value 0.993 | locus YEL061C, strain CIN8, stronger effect = lower value 0.941 | locus YER015W, strain faa2, stronger effect = lower value 0.977 | locus YER016W, strain bim1, stronger effect = lower value 0.965 | locus YER110C, stronger effect = lower value 0.947 | locus YER111C, strain swi4, stronger effect = lower value 1.01 | locus YER155C, strain BEM2 (second series), stronger effect = lower value 0.903 | locus YER155C, strain BEM2, stronger effect = lower value 0.928 | locus YFR010W, strain ubp6, stronger effect = lower value 1 | locus YGL078C, strain dbp3, stronger effect = lower value 0.971 | locus YGL167C, strain pmr1, stronger effect = lower value 0.952 | locus YGL173C, strain kem1, stronger effect = lower value 0.982 | locus YGL227W, strain vid30, stronger effect = lower value 1 | locus YGL240W, strain doc1, stronger effect = lower value 0.987 | locus YGL248W, strain PDE1, stronger effect = lower value 0.898 | locus YGL253W, strain hxk2, stronger effect = lower value 0.99 | locus YGR078C, strain PAC10, stronger effect = lower value 0.874 | locus YGR135W, strain pre9, stronger effect = lower value 1 | locus YGR252W, strain gcn5, stronger effect = lower value 0.839 | locus YHR027C, strain rpn1, stronger effect = lower value 0.985 | locus YHR030C, strain SLT2, stronger effect = lower value 0.95 | locus YHR079C, strain IRE1 (second series), stronger effect = lower value 0.949 | locus YHR079C, strain IRE1, stronger effect = lower value 0.953 | locus YHR094C, strain hxt1, stronger effect = lower value 0.941 | locus YHR142W, strain chs7, stronger effect = lower value 0.884 | locus YHR200W, strain rpn10, stronger effect = lower value 0.952 | locus YIL073C, strain SPO22, stronger effect = lower value 0.849 | locus YJL092W, strain hpr5, stronger effect = lower value 0.985 | locus YJL115W, strain asf1, stronger effect = lower value 1.02 | locus YJL134W, strain LCB3, stronger effect = lower value 0.946 | locus YJL154C, strain vps35, stronger effect = lower value 1 | locus YJL164C, strain tpk1, stronger effect = lower value 0.941 | locus YJL166W, strain qcr8, stronger effect = lower value 0.967 | locus YJL168C, strain set2, stronger effect = lower value 0.965 | locus YJL187C, strain SWE1 (second series), stronger effect = lower value 0.943 | locus YJR043C, strain POL32, stronger effect = lower value 0.87 | locus YJR066W, strain TOR1, stronger effect = lower value 0.929 | locus YKL009W, strain mrt4, stronger effect = lower value 0.897 | locus YKL068W, stronger effect = lower value 0.945 | locus YKL085W, strain MDH1 (second series), stronger effect = lower value 0.936 | locus YKL085W, strain MDH1, stronger effect = lower value 0.936 | locus YKL160W, strain elf1, stronger effect = lower value 0.945 | locus YKR026C, strain gcn3, stronger effect = lower value 0.986 | locus YKR091W, strain srl3, stronger effect = lower value 0.978 | locus YLL001W, strain dnm1, stronger effect = lower value 0.982 | locus YLL026W, stronger effect = lower value 0.974 | locus YLL041C, strain sdh2, stronger effect = lower value 0.96 | locus YLR027C, strain aat2, stronger effect = lower value 0.972 | locus YLR039C, strain RIC1, stronger effect = lower value 0.797 | locus YLR058C, strain SHM2, stronger effect = lower value 0.912 | locus YLR102C, strain apc9, stronger effect = lower value 0.945 | locus YLR221C, strain rsa3, stronger effect = lower value 0.942 | locus YLR258W, strain gsy2, stronger effect = lower value 0.972 | locus YLR262C, strain YPT6, stronger effect = lower value 0.674 | locus YLR342W, strain FKS1, stronger effect = lower value 0.929 | locus YLR357W, strain rsc2, stronger effect = lower value 1.06 | locus YLR370C, strain arc18, stronger effect = lower value 0.97 | locus YLR384C, strain iki3, stronger effect = lower value 0.991 | locus YML016C, strain PPZ1, stronger effect = lower value 0.944 | locus YML120C, strain ndi1, stronger effect = lower value 0.976 | locus YML124C, strain tub3, stronger effect = lower value 0.945 | locus YMR078C, strain ctf18, stronger effect = lower value 0.919 | locus YMR125W, strain sto1, stronger effect = lower value 0.997 | locus YMR129W, stronger effect = lower value 0.979 | locus YMR223W, strain ubp8, stronger effect = lower value 0.911 | locus YMR231W, strain pep5, stronger effect = lower value 1.01 | locus YMR307W, strain GAS1, stronger effect = lower value 0.668 | locus YNL067W, strain RPL9B, stronger effect = lower value 1 | locus YNL153C, strain GIM3, stronger effect = lower value 0.926 | locus YNL183C, strain NPR1, stronger effect = lower value 0.935 | locus YNL209W, strain ssb2, stronger effect = lower value 0.973 | locus YNL248C, strain rpa49, stronger effect = lower value 1.04 | locus YNL250W, strain rad50, stronger effect = lower value 0.977 | locus YNL271C, strain bni1, stronger effect = lower value 0.953 | locus YNL298W, strain CLA4, stronger effect = lower value 0.923 | locus YNL322C, strain KRE1 (second series), stronger effect = lower value 0.998 | locus YNR049C, strain mso1, stronger effect = lower value 0.996 | locus YNR052C, strain pop2, stronger effect = lower value 0.988 | locus YOL012C, strain htz1 0.465 | locus YOR001W, strain rrp6, stronger effect = lower value 0.989 | locus YOR061W, strain CKA2, stronger effect = lower value 0.92 | locus YOR069W, strain VPS5, stronger effect = lower value 0.964 | locus YOR070C, strain gyp1, stronger effect = lower value 0.982 | locus YOR080W, strain dia2, stronger effect = lower value 0.993 | locus YOR083W, strain WHI5, stronger effect = lower value 0.97 | locus YOR106W, strain vam3, stronger effect = lower value 0.971 | locus YOR136W, strain idh2, stronger effect = lower value 0.963 | locus YOR231W, strain MKK1, stronger effect = lower value 0.941 | locus YOR265W, strain rbl2, stronger effect = lower value 0.973 | locus YOR270C, strain vph1, stronger effect = lower value 0.837 | locus YOR290C, strain snf2, stronger effect = lower value 0.941 | locus YOR316C, strain cot1, stronger effect = lower value 0.944 | locus YPL051W, strain arl3, stronger effect = lower value 0.936 | locus YPL078C, strain atp4, stronger effect = lower value 0.959 | locus YPL106C, strain sse1, stronger effect = lower value 0.954 | locus YPL240C, strain hsp82, stronger effect = lower value 0.965 | locus YPL256C, strain CLN2, stronger effect = lower value 0.933 | locus YPR119W, strain clb2, stronger effect = lower value 0.951 | locus YPR141C, strain kar3, stronger effect = lower value 0.93 | locus YPR167C, strain met16, stronger effect = lower value 0.937
0.78 (active) and 0.962 (inactive): locus YJL095W, strain BCK1, stronger effect = lower value
